Data taken from article PMC4336329 (PLoS ONE, 2015).
Hit rate of the full screen: of about 310,000 compounds, about 2,200 (0.71%) showed an effect of 50% or more. The effect is printed as a negative number. The sample as a whole holds a higher share of strong results than the screen did.

molecular target: human ether-à-go-go-related gene (hERG) potassium channel (human, UniProt Q12809); assay: primary screen, population patch clamp on CHO cells stably expressing hERG; higher = less effect of the substance
Sequence (Q12809 whole entry, looked up): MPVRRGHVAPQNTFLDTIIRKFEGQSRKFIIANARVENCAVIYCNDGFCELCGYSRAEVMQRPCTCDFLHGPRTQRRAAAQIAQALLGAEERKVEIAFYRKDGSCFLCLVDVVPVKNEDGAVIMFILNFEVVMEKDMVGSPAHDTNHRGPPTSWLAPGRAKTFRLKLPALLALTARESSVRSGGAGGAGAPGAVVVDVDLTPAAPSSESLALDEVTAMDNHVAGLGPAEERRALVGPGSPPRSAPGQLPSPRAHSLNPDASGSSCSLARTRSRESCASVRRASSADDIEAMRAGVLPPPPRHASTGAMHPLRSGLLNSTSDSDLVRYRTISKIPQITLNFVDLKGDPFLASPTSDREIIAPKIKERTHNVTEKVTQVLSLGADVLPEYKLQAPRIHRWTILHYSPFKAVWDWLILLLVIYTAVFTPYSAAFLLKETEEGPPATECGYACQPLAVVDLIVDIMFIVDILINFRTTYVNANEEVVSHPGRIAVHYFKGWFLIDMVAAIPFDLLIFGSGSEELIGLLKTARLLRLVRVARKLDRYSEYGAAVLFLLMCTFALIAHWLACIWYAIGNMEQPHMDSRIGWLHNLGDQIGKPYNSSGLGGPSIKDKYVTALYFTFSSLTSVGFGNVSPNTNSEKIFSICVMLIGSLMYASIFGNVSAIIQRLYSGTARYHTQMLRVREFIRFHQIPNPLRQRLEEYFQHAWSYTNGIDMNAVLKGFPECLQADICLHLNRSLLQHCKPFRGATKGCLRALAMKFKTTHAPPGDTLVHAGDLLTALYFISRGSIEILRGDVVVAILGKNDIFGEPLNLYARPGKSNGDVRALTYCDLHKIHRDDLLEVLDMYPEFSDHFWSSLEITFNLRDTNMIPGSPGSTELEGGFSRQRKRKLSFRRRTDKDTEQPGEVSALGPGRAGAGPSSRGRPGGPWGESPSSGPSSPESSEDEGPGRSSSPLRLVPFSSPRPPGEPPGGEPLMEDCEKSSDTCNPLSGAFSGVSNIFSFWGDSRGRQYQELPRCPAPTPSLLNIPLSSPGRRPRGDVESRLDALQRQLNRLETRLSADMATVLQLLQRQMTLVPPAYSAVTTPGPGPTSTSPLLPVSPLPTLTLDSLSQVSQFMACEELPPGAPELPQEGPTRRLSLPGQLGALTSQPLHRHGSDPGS

Row | Compound | hERG current change (%, negative = inhibition) at 1uM
1 | O=C(Nc1ccccc1)C1CC=CCC1C(=O)OCC1CCCO1 (stereo not drawn) | -5.31%
2 | CCCCCn1c(SC(C)C(C)=O)nc2c1c(=O)[nH]c(=O)n2C (stereo not drawn) | -91.2%
3 | Cc1ccc(NC(=O)CCC(=O)NNC(=O)COc2ccccc2)c(C)c1 | 7.32%
4 | Cl.O=C1Cc2ccccc2Sc2cc(OCCCN3CCCCC3)ccc21 | -29.1%
5 | COc1ccc(CNC(=O)C2(CC3CC(c4ccccc4)=NO3)CCN(C(=O)CCCCCBr)CC2)cc1 (stereo not drawn) | -60.3%
6 | CCOC(=O)c1cnc2c(OC)cccc2c1Nc1ccc2c(c1)OCCO2 | -3.26%
7 | O=C(c1cc2nc(-c3ccco3)cc(C(F)(F)F)n2n1)N1CCCc2ccccc21 | 16.9%
8 | CCOC(=O)C1(CCCc2ccccc2)CCN(Cc2nccn2CC)CC1 | -45.8%
9 | Cl.OC(COCC1COc2ccccc2O1)CN1CCN(c2ccccc2)CC1 (stereo not drawn) | -24.7%
10 | O=C(O)C(Oc1ccc2c(-c3ccccc3)cc(=O)oc2c1)c1ccccc1 (stereo not drawn) | 9.07%
11 | COc1ccc(CN(C(=O)CN2C(=O)c3ccccc3S2(=O)=O)C(C(=O)NCC2CCCO2)c2ccncc2)cc1 (stereo not drawn) | 0.0687%
12 | CCNC(=O)N1CCN(CCCC(c2ccc(F)cc2)c2ccc(F)cc2)CC1.Cl | -90.3%
13 | COc1ccc(/C=C2\SC(=S)N(N3CCOCC3)C2=O)c(OC)c1 | 10.2%
14 | CCOC(=O)CSc1nc2cc(C(=O)NCC3CCCO3)ccc2c(=O)n1Cc1ccco1 (stereo not drawn) | -18.2%
15 | CC1CC(C)CN(c2cc(=O)n(Cc3ccc(F)cc3)c(=O)[nH]2)C1 (stereo not drawn) | 17.9%
16 | CC[N+](CC)(CC)CC(=O)Nc1ccc(SC(F)F)cc1.[Cl-] | 27.1%
17 | CC1CCCC(NC(=O)CSc2nnnn2C)C1C (stereo not drawn) | 13.2%
18 | O=C(NC1CCCCCC1)c1ccc2nc3cc(Cl)ccc3c(=O)n2c1 | 4.2%
19 | CCOc1ccc(NC(=O)CN2CCC(n3cnc4cc(F)ccc43)CC2)cc1 | -71.7%
20 | c1ccc(CSc2ccc3nnc(-c4ccccn4)n3n2)cc1 | -26.6%
21 | COc1cccc2c1OCC(CN1CCN(Cc3ccccc3)C(CCO)C1)=C2 (stereo not drawn) | -4.17%
22 | COc1ccc(/C=C(/NC(=O)c2ccc(Br)cc2)C(=O)N2CCOCC2)cc1 | 7.06%
23 | CCCN1CCC(=O)N([C@H](CSc2ccccc2)Cc2ccccc2)CC1 | -48.9%
24 | CCCC(=O)Nn1cnc2c(c1=O)C1(CCCCC1)Cc1ccccc1-2 | 7.68%
